# HT1080 IDH1KD tx – toxicity to HT-1080 IDH1 knockdown cells (counter line); HT-1080 IDH1 knockdown viability, ATP luminescence, 48 h; Potency, µM (doses to about 46.1 µM), most hits filed as cytotoxic; AID 686971; 360,000 compounds, 2% hits
#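 In this qHTS, HT-1080 cells depleted of IDH1 are exposed for 48 h at 37 °C to compound titrations. Toxicity is scored from CellTiter-Glo luminescence, with DMSO as full viability and medium alone as none.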
# IL-1B inflam inh – inhibitors of inflammasome signaling (IL-1 beta secretion); 360,000 compounds, 4.7% hits; THP-1 LPS/ATP IL-1B secretion, AlphaLISA, 16 h; stronger effect = lower value; activity change, % at 57.5 µM; in the data active means activity change below about -50%; inconclusive means mostly about -30% to -49%
#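 THP-1 cells pretreated 1 hr with compounds (up to 57.5 uM final), then stimulated with LPS (250 ng/mL final) plus ATP (1.25 mM final); secreted IL-1B measured by AlphaLISA after 16 hr, decreased signal indicating inhibition.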
# DT40 TDP1 CPT – DT40-hTDP1 cell growth loss with CPT; chicken DT40 Tdp1-/-;hTDP1 cells + 20 nM CPT, ATP luminescence, 48 h; Potency, µM (series often up to 46.2 µM), hits mostly inhibitors; 420,000 compounds, 12% hits; AID 686979; further: nearly all actives have a fitted effect of over 55% in size
#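 Chicken DT40 Tdp1-/- cells complemented with human TDP1, 400 cells/well, exposed to compounds plus 20 nM camptothecin for at least 48 h at 37 C; viability read as ATP content by CellTiter-Glo luminescence.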
# ELG1 DNA repair – blocks ELG1-dependent DNA repair in HEK293T cells | 330,000 compounds, 2.3% hits | AID 504467 | HEK293T ELG1-luciferase reporter, luminescence, 16 h; DNA damage induced by 5-fluorouridine | Potency, µM (titrated, usually from 46.1 µM), hits mostly inhibitors; further: nearly all actives have a fitted effect of over 55% in size
#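 DMSO vehicle served as the neutral condition. Each well held 2,000 cells given 5-fluorouridine plus compound; after 16 hr at 37 °C/5% CO2, ONE-Glo was added and luciferase measured 30 min later.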
# TDP1 cell noCPT – qHTS for Inhibitors of human tyrosyl-DNA phosphodiesterase 1 (TDP1): qHTS in cells in absence of CPT; Potency, µM (doses to about 46.2 µM), actives largely listed as inhibitors; DT40 Tdp1-/- hTDP1 cells, no CPT, ATP luminescence, 48 h; 420,000 compounds, 15% hits; further: nearly all actives have a fitted effect of over 55% in size
#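 Growth kinetics read by CellTiter-Glo luminescence after ≥48 hr at 37 °C. Cells: DT40 Tdp1-/- stably carrying human TDP1, 400 per well, compound exposure in the absence of CPT (DMSO vehicle).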
# HT1080-NT tox – kills 2HG-producing HT-1080-NT fibrosarcoma cells; AID 686970; 360,000 compounds, 1.6% hits; HT-1080-NT fibrosarcoma viability, CellTiter-Glo ATP luminescence, 48 h; Potency, µM (doses to about 46.1 µM), hits mostly cytotoxic;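 further: NT is the 2HG producing partner of a matched IDH1 knockdown line; nearly all actives have a fitted effect of over 55% in size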
#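 Viability by CellTiter-Glo luminescence after 48 h compound exposure at 37C of HT-1080-NT cells (750/well, RPMI, 5% FBS). % activity scaled between DMSO wells and medium-only wells, then curve-fitted and categorized by curve class.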
# A number is an active result; 0 = inactive; ? = inconclusive; - = no result given; [ ] = remark or other dose. Most compounds without a hit are left out; they make up all but 19% or so of the library. Unless noted, the call rests on the fitted dose curve; in most records, active means well fitted curve in the direction sought with a large enough effect; inconclusive means small, poorly fitted or top-dose-only effect, or another doubt; inactive means no such curve, though single readings can be large; an effect the other way counts as inactive or inconclusive.
SMILES,HT1080 IDH1KD tx,IL-1B inflam inh,DT40 TDP1 CPT,ELG1 DNA repair,TDP1 cell noCPT,HT1080-NT tox
CCOC(=O)c1cnc(SC)nc1Oc1cccc(NS(=O)(=O)c2ccc(Cl)cc2)c1,0,0,?,23µM,?,0
COc1ccc(NC(=O)N2CC3(CCN(C(=O)c4cnccn4)CC3)C2)cc1,-,-,0,-,0,-
COc1cc(/C=N/NC(=S)Nc2cccc(Cl)c2C)ccc1OCC(=O)N1CC(C)OC(C)C1 (stereo not drawn),0,0,14.6µM,?,14.6µM,0
COc1ccc(CN(C)CC(=O)Nc2c(C)cccc2C)c(OC)c1,0,0,?,0,?,0
COc1ccc(Cl)cc1NC(=O)Nc1ccc(C(=O)N2CCCC2)cc1,?,-64,?,0,?,?
CCN1C(=O)/C(=C\C(=O)c2cccs2)c2cc(Br)ccc21,0,0,13µM,0,15µM,0
CCN(C(=O)CSc1nc(C)nc2sc(C)c(C)c12)c1ccc(F)cc1,0,0,0,0,?,0
CCCCCCCC/C=C\CCCCCCCC(N)=O,-,-,0[4.12 µM],-,0[4.12 µM],-
Cc1ccc(C(=O)CN2/C(=C(\O)c3ccccc3)C(=O)c3ccccc3S2(=O)=O)c(C)c1,?,0,12µM,0,16µM,?
CCOc1ccc(CNC(=O)c2cc3ccccn3n2)cc1,-,-,0,-,0,-
CCc1ccc(-c2nc(CN3CCC(C(=O)NCc4ccc(F)cc4)CC3)c(C)o2)cc1,0,0,?,15µM,?,0
CCn1c(SCc2ccccc2)nnc1-c1cccs1,?,0,18µM,0,6.5µM,0
CS(=O)(=O)N(Cc1ccccc1)c1ccccc1C(=O)O,0,0,0,0,0,0
CCOC(=O)C1CC2=C(CCCC2=O)N(Cc2ccccc2)C1=O (stereo not drawn),0,0,0,-,0,0
CC(C)n1c(/C=C/c2ccccc2)nc2ccccc21,0,-78,0,?,?,0
CC(=O)N1CCc2cc(Br)cc(S(=O)(=O)CCC(=O)Nc3ccc(C)cc3Cl)c21,-,-,0,-,0,-
O=C(CN1C(=O)COc2ccc(S(=O)(=O)N3CCCCC3)cc21)NCCc1ccc(Cl)cc1,-,-,?,-,18µM,-
O=C(COc1ccccc1)Nc1ccc(S(=O)(=O)N(Cc2ccccc2)c2ccccc2)cc1,-,-,?,-,14.6µM,-
Cc1cnc(CNC(=O)c2csc([C@@H]3C[C@H](O)[C@@H](CO)O3)n2)cn1,?,0,0,-,0,0
CCOc1ccc(-n2c(=O)c3c(C)c(C)sc3n(Cc3ccccc3C)c2=O)cc1,-,-,0,-,0,-
Cc1nc2ncccn2c1-c1csc(Nc2ccc(N(C)C)cc2)n1,?,?,0.0052µM,?,0.018µM,?
Cc1ccc(C(C(=O)Nc2ccc3c(c2)OCO3)N(C)C(=O)Cc2c[nH]c3ccccc23)cc1 (stereo not drawn),?,-52,?,0,0,?
COc1ccc(C(=O)Nn2c(SCC(=O)N3CCC(C)CC3)nc3ccccc3c2=O)cc1,?,-52.9,0,?,0,?
CCOC(=O)c1cc(CC)sc1NC(=O)c1cc([N+](=O)[O-])ccc1N1CCOCC1,?,0,3.7µM,0,1.3µM,?
COc1ccc(NC(=O)Nc2ccc(F)c(Cl)c2)cc1,0,0,?,?,16µM,0
SMILES,HT1080 IDH1KD tx,IL-1B inflam inh,DT40 TDP1 CPT,ELG1 DNA repair,TDP1 cell noCPT,HT1080-NT tox
CCN1C(=O)C(CC(=O)NCCc2ccccc2)N(NC(=O)c2ccc(Br)cc2)C1=S (stereo not drawn),0,0,?,-,21µM,0
CC(=O)Nc1ccc2oc(-c3cc(F)c(F)cc3Cl)nc2c1,0,0,0,?,0,0
Cc1ccccc1CN(C)CC(=O)Nc1c(C)cccc1C(C)C,0,-86,?,0,3.3µM,0
COc1ccccc1CCNC(=O)C(=O)NCC(c1ccco1)S(=O)(=O)c1cccs1 (stereo not drawn),-,-,20.6µM,-,?,-
Cc1cccc(N2N=C(C(=O)Nc3ccc(Cl)c(S(=O)(=O)N4CCOCC4)c3)CCC2=O)c1,0,0,?,?,?,0
CCOC(=O)c1c(-c2ccc(C)o2)csc1NC(=O)CSc1ncn[nH]1,0,0,0,0,0,0
O=C(N/N=C/c1cccc2ccccc12)c1cccs1,0,0,25.9µM,?,?,0
CCCCNC(=O)C1(C)CCN1C(=O)c1cc2ccccc2s1 (stereo not drawn),0,0,?,-,?,0
CC1(C)CC[C@]2(C)CC[C@@]3(C)C(=CCC4[C@@]5(C)CCC(O)C(C)(C)C5CC[C@@]43C)C2C1 (stereo partly drawn),-,-,0,-,0,-
O=C(c1ccc(Cl)c([N+](=O)[O-])c1)N(Cc1ccccc1)C1CCS(=O)(=O)C1 (stereo not drawn),0,0,0,0,?,0
CCCCCOc1ccc(/C=C/c2c([N+](=O)[O-])c(=O)n(C)c(=O)n2C)cc1,0,-86,18µM,?,21µM,0
Clc1cccc(N2CCN(c3nc4ccccc4c4nc(-c5ccccc5)nn34)CC2)c1,-,-,0,-,0,-
Cc1cc(=O)n(C)c(=O)n1CCCCOc1ccc([N+](=O)[O-])cc1,0,0,0,0,?,0
CC(=O)Nc1ccc(NC(=O)CNC(=O)c2cccc(C)c2)cc1,0,0,0,?,0,0
COc1cccc(SCc2noc(C(=O)NCCC(C)C)c2C(=O)NCCC(C)C)c1,0,0,18µM,-,15µM,?
O=C(/C=C/c1ccccc1[N+](=O)[O-])NCc1ccncc1,0,0,0,0,?,0
C[C@H](NC(=O)c1nc[nH]c1C(=O)N[C@@H](Cc1ccccc1)C(=O)OC(C)(C)C)C(=O)OCc1ccccc1,0,0,?,0,18µM,0
COc1ccc(CN2CCC(n3cc(C(=O)N4CCCC4)nn3)CC2)c(OC)c1C,-,-,0,-,0,-
Cc1ccc(C)c(NC(=O)CSc2nnc(NC(=O)Nc3ccccc3)s2)c1,-,-,0,-,0,-
COc1ccc(Cl)cc1Nc1nc(C)nc2c1oc1ccccc12,0,0,?,0,0,0
Nc1nc(N)c2c(Oc3ccc(F)cc3)cccc2n1,-,-,12.6µM,-,1.78µM,-
Cc1ccc(C2=Nc3ccccc3N(CC(=O)Nc3cccc(F)c3)C(=O)C2)cc1C,-,-,?,-,18µM,-
CC(=O)Nc1cccc(-c2ccnc3c2CC(C)(C(=O)NCc2cccc(Cl)c2)O3)c1 (stereo not drawn),?,0,3.7µM,-,4.1µM,?
